# According to PubChem BioAssay AID588795 (National Center for Advancing Translational Sciences (NCATS), 2011):
# Screen size: about 390,000 compounds; about 1,400 (0.36%) were called active. Another 2% or so got no clear call; they are omitted. The call rests on the fitted dose curve; in most records, active means well fitted inhibition curve with a large enough effect; inconclusive means small, poorly fitted or top-dose-only effect; inactive means no such curve, though single readings can be large or run the other way. What follows is part of a selection rich in actives, with near analogues and random picks from the rest. Where a call stands in place of a potency, no number is given.
# Target: Flap endonuclease 1 (Homo sapiens) (UniProt P39748)
# Sequence (P39748 whole entry, looked up): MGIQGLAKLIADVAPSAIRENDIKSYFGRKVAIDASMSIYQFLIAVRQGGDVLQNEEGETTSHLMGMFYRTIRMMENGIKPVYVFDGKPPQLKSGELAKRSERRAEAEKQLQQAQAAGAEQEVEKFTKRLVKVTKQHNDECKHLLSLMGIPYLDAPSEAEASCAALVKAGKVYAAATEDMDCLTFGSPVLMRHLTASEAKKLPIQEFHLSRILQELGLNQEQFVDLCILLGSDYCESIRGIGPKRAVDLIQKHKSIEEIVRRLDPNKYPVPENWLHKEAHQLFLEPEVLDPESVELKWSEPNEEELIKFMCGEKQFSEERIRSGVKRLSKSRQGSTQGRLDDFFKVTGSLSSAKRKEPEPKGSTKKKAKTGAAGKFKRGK
# Assay: qHTS Assay for the Inhibitors of Human Flap endonuclease 1 (FEN1). Further: nearly all actives have a fitted effect of over 65% in size.
# Conditions: Recombinant FEN1 flap cleavage, fluorescence, 15 min; series mostly up to 114 µM
# Source text: The major human flap endonuclease FEN1 is an efficient structure-specific enzyme that recognizes and cleaves a 5'-unannealed DNA flap. It belongs to the RAD2 family nucleases, which are involved in DNA metabolism and are highly conserved in prokaryotes and eukaryotes. FEN1 is a key enzyme in DNA replication, repair and maintenance of genomic stability. 5'-flap removal by FEN1 is critical for Okazaki fragment processing during lagging strand DNA synthesis, long-patch base excision repair (LP BER), and regulating or facilitating recombination events. […] Deletion of the yeast FEN1 gene, i.e. rad27, results in an increased frequency of short DNA (3-32 bp) repeats, micro- and mini-satellite formation, trinucleotide repeat expansion, spontaneous recombination events, and a severe growth defect in association with cell cycle arrest in late S/G2 phase. […] Cells from fen1-/- blastocysts show increased apoptotic cell death after ionizing radiation treatment, and chicken cells lacking the fen1 gene are hypersensitive to DNA alkylating agents, e.g. methylmethane sulfonate (MMS) and N-methyl-N'-nitro-N-nitrosoguanidine (MNNG), as well as hydrogen peroxide.
# NIH Chemical Genomics Center [NCGC]
# NIH Molecular Libraries Probe Centers Network [MLPCN]
# Assay Submitter (PI): David Wilson, National Institute of Aging
# Three uL of reagents (buffer in column 3 and 4 as negative control and 10 nM FEN1 in columns 1, 2, and 5-48) were dispensed into 1,536-well black solid-bottomed plate. Compounds (23 nL) were transferred via Kalypsys pin tool equipped with 1536-pin array (10 nL slotted pins, V&P Scientific, San Diego, CA). The plates were then incubated for 15 min at room temperature, and 1 uL substrate (50 nM final concentration) were added to start the reaction read twice at 0 min read and 15 min on ViewLux reader. Throughout the screen, reagent bottle and all liquid lines were chilled and made light-tight to minimize reagent degradation. All screening operations were performed on a fully integrated robotic system (Kalypsys, San Diego, CA) containing one RX-130 and two RX-90 anthropomorphic robotic arms (Staubli, Duncan, SC). Library plates were screened starting from the lowest and proceeding to the highest concentration, and a "double-dipping" step of the highest concentration was required to access higher concentrations of compounds. Vehicle-only plates, with DMSO being pin-transferred to the entire column 5-48 compound area, were inserted uniformly at the beginning and the end of each library in order to monitor for and record any shifts in the background, which can be affected by reagent dispensers or loss in enzyme activity overtime. Screening data was corrected, normalized, and concentration-effect relationships were derived by using publicly-available curve fitting algorithms developed in-house (http://ncgc.nih.gov/pub/openhts). A four parameter Hill equation was fitted to the concentration-response data by minimizing the residual error between the modeled and observed responses.
# Potency means the concentration at half of the fitted maximal effect.
row,Structure (SMILES),Potency
1,CCOC(=O)CC(SP1(=S)OCC2(CCCCO2)C(C2CCCCO2)O1)C(=O)OCC (stereo not given),inactive
2,COc1cccc(N2C(=O)NC(=O)/C(=C\c3ccc([N+](=O)[O-])s3)C2=O)c1,39.8 µM (active)
3,N#Cc1c(Cl)c(Cl)c(Cl)c(C#N)c1Cl,inactive
4,c1ccc2c(c1)[I+]c1ccccc1-2,50.1 µM (active)
5,CCC(=O)OC(Cc1ccccc1)(c1ccccc1)C(C)CN(C)C (stereo not given),inactive
6,COc1cc([C@@H]2c3cc4c(cc3[C@H](OC(C)=O)[C@H]3COC(=O)[C@H]23)OCO4)cc(OC)c1OC,inactive
7,CO[C@H]1[C@@H](O)[C@@H](C)O[C@H](O[C@H]2[C@H](Oc3cccc4c(O)c5c(=O)oc6ccc(C)c7c(=O)oc(c34)c5c67)O[C@H](C)[C@H](O)[C@@H]2O)[C@@H]1O,10 µM (active)
8,COC1C(O)C(C)OC(OC2CCC3(C=O)C(CCC4C3CCC3(C)C(C5=CC(=O)OC5)CCC43O)C2)C1O (stereo not given),inactive
9,O=C(c1ccccc1[N+](=O)[O-])N1CCC2(CC1)OCCO2,inactive
10,O=C(O)/C=C/c1ccc2c(c1)OCO2,inactive
11,Cc1cc(C)c2c(c1)NP(=S)(c1ccccc1)N2 (stereo not given),inactive
12,O=P1(Oc2ccccc2)CC(O)C(O)C(COCc2ccccc2)O1 (stereo not given),inactive
13,O=C(O)c1cc[c]([Sb](=[O])([OH])[OH])cc1[N+](=O)[O-],1.41 µM (active)
14,COc1ccc2c(c1)NP(=S)(c1ccccc1)N2 (stereo not given),inactive
15,CC12CCC(O)CC1CCC1C2CCC2(C)C(C(=O)CC(O)C(F)(F)F)CCC12 (stereo not given),inactive
16,C[C@]12CCC3C(CC[C@H]4[C@H](O)[C@H](O)CC[C@]34C)C1CCC2=O (stereo not given in full),inactive
17,CC(=O)OC1C2(CC3N4C(=O)C5(CO)SSC4(CC31O)C(=O)N5C)OC(C)C(C)(C)C2=O (stereo not given),inactive
18,COc1ccc(CN2C(=O)NC(=O)/C(=C\c3ccc(OC)c(OC)c3OC)C2=O)cc1,inactive
19,CC1C(=O)OC2CCN3CC=C(COC(=O)C(C)(O)C1(C)O)C23 (stereo not given),inactive
20,CCC(C)(O)C(=O)OC1C(=O)OC2CC3C(C)=CC(=O)C(O)C3(C)C3C4(O)OCC23C1C(C)C4O (stereo not given),inactive
